{"source": "the supplement of paper PMC4466140"}
{"target": "ScBbc1", "experiment": "SPOT peptide array binding signal intensity (averaged, normalized) (arbitrary units (background-subtracted, floor 0; scale differs between SH3 domains)); higher = stronger binding of the SH3 domain to the peptide", "outline": "(§1)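 GST-SH3 fusions from four yeast species, purified on glutathione Sepharose, were incubated at 10 μg/ml overnight at 4°C on membranes of synthetic 15-mer peptides in which cysteines were replaced with serines. Binding signal is the normalized, background-subtracted spot intensity averaged over replicates, in domain-specific arbitrary units.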"}
{"binder": "NLPKRKPPKLQGPFS", "SPOT peptide array binding signal intensity": 6.25}
{"target": "ScBem1-D1", "experiment": "SPOT peptide array binding signal intensity (averaged, normalized) (arbitrary units (background-subtracted, floor 0; scale differs between SH3 domains)); higher = stronger binding of the SH3 domain to the peptide", "outline": "as §1"}
{"binder": "NLPKRKPPKLQGPFS", "SPOT peptide array binding signal intensity": 16}
{"target": "ScBzz1-D1", "experiment": "SPOT peptide array binding signal intensity (averaged, normalized) (arbitrary units (background-subtracted, floor 0; scale differs between SH3 domains)); higher = stronger binding of the SH3 domain to the peptide", "outline": "as §1"}
{"binder": "NLPKRKPPKLQGPFS", "SPOT peptide array binding signal intensity": 39.5}
{"target": "ScBzz1-D2", "experiment": "SPOT peptide array binding signal intensity (averaged, normalized) (arbitrary units (background-subtracted, floor 0; scale differs between SH3 domains)); higher = stronger binding of the SH3 domain to the peptide", "outline": "as §1"}
{"binder": "NLPKRKPPKLQGPFS", "SPOT peptide array binding signal intensity": 4}
{"target": "ScCyk3", "experiment": "SPOT peptide array binding signal intensity (averaged, normalized) (arbitrary units (background-subtracted, floor 0; scale differs between SH3 domains)); higher = stronger binding of the SH3 domain to the peptide", "outline": "as §1"}
{"binder": "NLPKRKPPKLQGPFS", "SPOT peptide array binding signal intensity": 113}
{"target": "ScFus1", "experiment": "SPOT peptide array binding signal intensity (averaged, normalized) (arbitrary units (background-subtracted, floor 0; scale differs between SH3 domains)); higher = stronger binding of the SH3 domain to the peptide", "outline": "as §1"}
{"binder": "NLPKRKPPKLQGPFS", "SPOT peptide array binding signal intensity": 162}
{"target": "ScHof1", "experiment": "SPOT peptide array binding signal intensity (averaged, normalized) (arbitrary units (background-subtracted, floor 0; scale differs between SH3 domains)); higher = stronger binding of the SH3 domain to the peptide", "outline": "as §1"}
{"binder": "NLPKRKPPKLQGPFS", "SPOT peptide array binding signal intensity": 1.25}
{"target": "ScHse1", "experiment": "SPOT peptide array binding signal intensity (averaged, normalized) (arbitrary units (background-subtracted, floor 0; scale differs between SH3 domains)); higher = stronger binding of the SH3 domain to the peptide", "outline": "as §1"}
{"binder": "NLPKRKPPKLQGPFS", "SPOT peptide array binding signal intensity": 1280}
{"target": "ScLsb1", "experiment": "SPOT peptide array binding signal intensity (averaged, normalized) (arbitrary units (background-subtracted, floor 0; scale differs between SH3 domains)); higher = stronger binding of the SH3 domain to the peptide", "outline": "as §1"}
{"binder": "NLPKRKPPKLQGPFS", "SPOT peptide array binding signal intensity": 0.5}
{"target": "ScLsb2", "experiment": "SPOT peptide array binding signal intensity (averaged, normalized) (arbitrary units (background-subtracted, floor 0; scale differs between SH3 domains)); higher = stronger binding of the SH3 domain to the peptide", "outline": "as §1"}
{"binder": "NLPKRKPPKLQGPFS", "SPOT peptide array binding signal intensity": 3.5}
{"target": "ScLsb3", "experiment": "SPOT peptide array binding signal intensity (averaged, normalized) (arbitrary units (background-subtracted, floor 0; scale differs between SH3 domains)); higher = stronger binding of the SH3 domain to the peptide", "outline": "as §1"}
{"binder": "NLPKRKPPKLQGPFS", "SPOT peptide array binding signal intensity": 328}
{"target": "ScLsb4", "experiment": "SPOT peptide array binding signal intensity (averaged, normalized) (arbitrary units (background-subtracted, floor 0; scale differs between SH3 domains)); higher = stronger binding of the SH3 domain to the peptide", "outline": "as §1"}
{"binder": "NLPKRKPPKLQGPFS", "SPOT peptide array binding signal intensity": 21.5}
{"target": "ScMyo3", "experiment": "SPOT peptide array binding signal intensity (averaged, normalized) (arbitrary units (background-subtracted, floor 0; scale differs between SH3 domains)); higher = stronger binding of the SH3 domain to the peptide", "outline": "as §1"}
{"binder": "NLPKRKPPKLQGPFS", "SPOT peptide array binding signal intensity": 63.2}
{"target": "ScMyo5", "experiment": "SPOT peptide array binding signal intensity (averaged, normalized) (arbitrary units (background-subtracted, floor 0; scale differs between SH3 domains)); higher = stronger binding of the SH3 domain to the peptide", "outline": "as §1"}
{"binder": "NLPKRKPPKLQGPFS", "SPOT peptide array binding signal intensity": 29.5}
{"target": "ScNbp2", "experiment": "SPOT peptide array binding signal intensity (averaged, normalized) (arbitrary units (background-subtracted, floor 0; scale differs between SH3 domains)); higher = stronger binding of the SH3 domain to the peptide", "outline": "as §1"}
{"binder": "NLPKRKPPKLQGPFS", "SPOT peptide array binding signal intensity": 475}
{"target": "ScPex13", "experiment": "SPOT peptide array binding signal intensity (averaged, normalized) (arbitrary units (background-subtracted, floor 0; scale differs between SH3 domains)); higher = stronger binding of the SH3 domain to the peptide", "outline": "as §1"}
{"binder": "NLPKRKPPKLQGPFS", "SPOT peptide array binding signal intensity": 2}
{"target": "ScRvs167", "experiment": "SPOT peptide array binding signal intensity (averaged, normalized) (arbitrary units (background-subtracted, floor 0; scale differs between SH3 domains)); higher = stronger binding of the SH3 domain to the peptide", "outline": "as §1"}
{"binder": "NLPKRKPPKLQGPFS", "SPOT peptide array binding signal intensity": 23}
{"target": "ScSho1", "experiment": "SPOT peptide array binding signal intensity (averaged, normalized) (arbitrary units (background-subtracted, floor 0; scale differs between SH3 domains)); higher = stronger binding of the SH3 domain to the peptide", "outline": "as §1"}
{"binder": "NLPKRKPPKLQGPFS", "SPOT peptide array binding signal intensity": 408}
{"target": "ScSla1-D1-D2", "experiment": "SPOT peptide array binding signal intensity (averaged, normalized) (arbitrary units (background-subtracted, floor 0; scale differs between SH3 domains)); higher = stronger binding of the SH3 domain to the peptide", "outline": "as §1"}
{"binder": "NLPKRKPPKLQGPFS", "SPOT peptide array binding signal intensity": 164}
{"target": "ScSla1-D3", "experiment": "SPOT peptide array binding signal intensity (averaged, normalized) (arbitrary units (background-subtracted, floor 0; scale differs between SH3 domains)); higher = stronger binding of the SH3 domain to the peptide", "outline": "as §1"}
{"binder": "NLPKRKPPKLQGPFS", "SPOT peptide array binding signal intensity": 12.5}
{"target": "SpAbp1-D1", "experiment": "SPOT peptide array binding signal intensity (averaged, normalized) (arbitrary units (background-subtracted, floor 0; scale differs between SH3 domains)); higher = stronger binding of the SH3 domain to the peptide", "outline": "as §1"}
{"binder": "NLPKRKPPKLQGPFS", "SPOT peptide array binding signal intensity": 498}
{"target": "SpBbc1", "experiment": "SPOT peptide array binding signal intensity (averaged, normalized) (arbitrary units (background-subtracted, floor 0; scale differs between SH3 domains)); higher = stronger binding of the SH3 domain to the peptide", "outline": "as §1"}
{"binder": "NLPKRKPPKLQGPFS", "SPOT peptide array binding signal intensity": 1.5}
{"target": "SpBzz1-D1", "experiment": "SPOT peptide array binding signal intensity (averaged, normalized) (arbitrary units (background-subtracted, floor 0; scale differs between SH3 domains)); higher = stronger binding of the SH3 domain to the peptide", "outline": "as §1"}
{"binder": "NLPKRKPPKLQGPFS", "SPOT peptide array binding signal intensity": 382}
{"target": "SpBzz1-D2", "experiment": "SPOT peptide array binding signal intensity (averaged, normalized) (arbitrary units (background-subtracted, floor 0; scale differs between SH3 domains)); higher = stronger binding of the SH3 domain to the peptide", "outline": "as §1"}
{"binder": "NLPKRKPPKLQGPFS", "SPOT peptide array binding signal intensity": 0.5}
{"target": "SpCyk3", "experiment": "SPOT peptide array binding signal intensity (averaged, normalized) (arbitrary units (background-subtracted, floor 0; scale differs between SH3 domains)); higher = stronger binding of the SH3 domain to the peptide", "outline": "as §1"}
{"binder": "NLPKRKPPKLQGPFS", "SPOT peptide array binding signal intensity": 1}
{"target": "SpHof1", "experiment": "SPOT peptide array binding signal intensity (averaged, normalized) (arbitrary units (background-subtracted, floor 0; scale differs between SH3 domains)); higher = stronger binding of the SH3 domain to the peptide", "outline": "as §1"}
{"binder": "NLPKRKPPKLQGPFS", "SPOT peptide array binding signal intensity": 117}
{"target": "SpHof1-2", "experiment": "SPOT peptide array binding signal intensity (averaged, normalized) (arbitrary units (background-subtracted, floor 0; scale differs between SH3 domains)); higher = stronger binding of the SH3 domain to the peptide", "outline": "as §1"}
{"binder": "NLPKRKPPKLQGPFS", "SPOT peptide array binding signal intensity": 3.25}
{"target": "SpHof1-3", "experiment": "SPOT peptide array binding signal intensity (averaged, normalized) (arbitrary units (background-subtracted, floor 0; scale differs between SH3 domains)); higher = stronger binding of the SH3 domain to the peptide", "outline": "as §1"}
{"binder": "NLPKRKPPKLQGPFS", "SPOT peptide array binding signal intensity": 475}
{"target": "SpHse1", "experiment": "SPOT peptide array binding signal intensity (averaged, normalized) (arbitrary units (background-subtracted, floor 0; scale differs between SH3 domains)); higher = stronger binding of the SH3 domain to the peptide", "outline": "as §1"}
{"binder": "NLPKRKPPKLQGPFS", "SPOT peptide array binding signal intensity": 722}
{"target": "SpLsb1", "experiment": "SPOT peptide array binding signal intensity (averaged, normalized) (arbitrary units (background-subtracted, floor 0; scale differs between SH3 domains)); higher = stronger binding of the SH3 domain to the peptide", "outline": "as §1"}
{"binder": "NLPKRKPPKLQGPFS", "SPOT peptide array binding signal intensity": 5}
{"target": "SpLsb4", "experiment": "SPOT peptide array binding signal intensity (averaged, normalized) (arbitrary units (background-subtracted, floor 0; scale differs between SH3 domains)); higher = stronger binding of the SH3 domain to the peptide", "outline": "as §1"}
{"binder": "NLPKRKPPKLQGPFS", "SPOT peptide array binding signal intensity": 756}
{"target": "SpMyo1", "experiment": "SPOT peptide array binding signal intensity (averaged, normalized) (arbitrary units (background-subtracted, floor 0; scale differs between SH3 domains)); higher = stronger binding of the SH3 domain to the peptide", "outline": "as §1"}
{"binder": "NLPKRKPPKLQGPFS", "SPOT peptide array binding signal intensity": 254}
{"target": "SpNbp2", "experiment": "SPOT peptide array binding signal intensity (averaged, normalized) (arbitrary units (background-subtracted, floor 0; scale differs between SH3 domains)); higher = stronger binding of the SH3 domain to the peptide", "outline": "as §1"}
{"binder": "NLPKRKPPKLQGPFS", "SPOT peptide array binding signal intensity": 82.5}
{"target": "SpPex13", "experiment": "SPOT peptide array binding signal intensity (averaged, normalized) (arbitrary units (background-subtracted, floor 0; scale differs between SH3 domains)); higher = stronger binding of the SH3 domain to the peptide", "outline": "as §1"}
{"binder": "NLPKRKPPKLQGPFS", "SPOT peptide array binding signal intensity": 5}
{"target": "SpRvs167", "experiment": "SPOT peptide array binding signal intensity (averaged, normalized) (arbitrary units (background-subtracted, floor 0; scale differs between SH3 domains)); higher = stronger binding of the SH3 domain to the peptide", "outline": "as §1"}
{"binder": "NLPKRKPPKLQGPFS", "SPOT peptide array binding signal intensity": 7.17}
{"target": "SpSla1-D1-D2", "experiment": "SPOT peptide array binding signal intensity (averaged, normalized) (arbitrary units (background-subtracted, floor 0; scale differs between SH3 domains)); higher = stronger binding of the SH3 domain to the peptide", "outline": "as §1"}
{"binder": "NLPKRKPPKLQGPFS", "SPOT peptide array binding signal intensity": "≤ 0"}
{"target": "SpSla1-D3", "experiment": "SPOT peptide array binding signal intensity (averaged, normalized) (arbitrary units (background-subtracted, floor 0; scale differs between SH3 domains)); higher = stronger binding of the SH3 domain to the peptide", "outline": "as §1"}
{"binder": "NLPKRKPPKLQGPFS", "SPOT peptide array binding signal intensity": 1}
